PubChem BioAssay AID1159580 (chemical genetic matrix, 2015)
Where “and” joins values, the source holds several entries; their conditions need not be identical. Equal entries are not always repeated. The whole screen tested about 5,500 compounds, of which about 2,000 (36%) were called active. About 18% were inconclusive and are not listed. Rule as the data show it: active = normalized growth mostly below about 0.91 (no sharp cut-off); inconclusive = no clear call, values can overlap the other calls; inactive = mostly above about 0.92. The list shows a part of the results.

Test: chemical genetic growth profiling, strain panel (AID 1159580);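 also: tested at 20 µM; growth read once vehicle control cultures reached saturation at 30 °C; 1 = growth at the plate median or of vehicle wells; lower values mean less growth of the strain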
Conditions: S. cerevisiae deletion strains, growth OD

Measured: normalized growth

C#C[C@]1(O)CCC2C3CCC4=CC(=O)CC[C@@H]4C3CC[C@@]21C (some centres undefined)
inactive: locus YAL021C, strain ccr4, hits give low values 0.973 | locus YAL026C, strain drs2, hits give low values 0.967 | locus YAL030W, strain snc1, hits give low values 0.987 | locus YBL061C, strain skt5, hits give low values 0.989 | locus YBR009C, strain hhf1, hits give low values 0.985 | locus YBR021W, strain FUR4, hits give low values 0.978 | locus YBR023C, strain chs3, hits give low values 0.987 | locus YBR171W, strain sec66, hits give low values 0.969 | locus YBR229C, strain ROT2, hits give low values 0.997 | locus YBR231C, strain swc5, hits give low values 1 | locus YBR279W, strain paf1, hits give low values 0.994 | locus YCL011C, strain gbp2, hits give low values 0.984 | locus YCL016C, strain dcc1, hits give low values 1 | locus YCL029C, strain bik1, hits give low values 0.984 | locus YCL061C, strain MRC1, hits give low values 0.977 | locus YCL069W, strain vba3, hits give low values 0.968 | locus YCR088W, strain abp1, hits give low values 0.982 | locus YDL005C, strain med2, hits give low values 0.962 | locus YDL035C, strain GPR1, hits give low values 0.98 | locus YDL040C, strain nat1, hits give low values 0.984 | locus YDL074C, strain BRE1, hits give low values 0.988 | locus YDL101C, strain DUN1, hits give low values 0.995 | locus YDL134C, strain PPH21, hits give low values 0.975 | locus YDL185W, strain tfp1, hits give low values 0.98 | locus YDL192W, strain arf1, hits give low values 0.978 | locus YDR001C, strain nth1, hits give low values 0.981 | locus YDR069C, strain doa4, hits give low values 0.972 | locus YDR101C, strain arx1, hits give low values 0.97 | locus YDR137W, strain rgp1, hits give low values 0.892 | locus YDR150W, strain NUM1, hits give low values 1.01 | locus YDR159W, strain sac3, hits give low values 0.981 | locus YDR162C, strain NBP2, hits give low values 0.932 | locus YDR195W, strain ref2 1.01 | locus YDR297W, strain sur2, hits give low values 0.993 | locus YDR318W, strain mcm21, hits give low values 0.974 | locus YDR334W, strain swr1, hits give low values 0.977 | locus YDR335W, strain msn5, hits give low values 0.98 | locus YDR388W, hits give low values 0.975 | locus YDR392W, strain spt3, hits give low values 0.801 | locus YDR502C, strain sam2, hits give low values 0.957 | locus YEL003W, strain gim4, hits give low values 0.97 | locus YEL037C, strain rad23, hits give low values 0.966 | locus YEL061C, strain CIN8 (second series), hits give low values 0.967 | locus YEL061C, strain CIN8, hits give low values 0.995 | locus YER015W, strain faa2, hits give low values 0.974 | locus YER016W, strain bim1, hits give low values 0.98 | locus YER110C, hits give low values 0.982 | locus YER111C, strain swi4, hits give low values 0.988 | locus YER155C, strain BEM2 (second series), hits give low values 0.981 | locus YER155C, strain BEM2, hits give low values 0.999 | locus YER167W, strain BCK2, hits give low values 0.991 | locus YFR010W, strain ubp6, hits give low values 0.979 | locus YGL078C, strain dbp3, hits give low values 0.979 | locus YGL086W, strain mad1, hits give low values 0.991 | locus YGL167C, strain pmr1, hits give low values 0.972 | locus YGL173C, strain kem1, hits give low values 0.969 | locus YGL227W, strain vid30, hits give low values 0.984 | locus YGL240W, strain doc1, hits give low values 0.988 | locus YGL248W, strain PDE1, hits give low values 0.998 | locus YGL253W, strain hxk2, hits give low values 0.982 | locus YGR135W, strain pre9, hits give low values 0.986 | locus YGR229C, strain SMI1, hits give low values 0.948 | locus YGR252W, strain gcn5, hits give low values 0.978 | locus YHR013C, strain ard1, hits give low values 0.993 | locus YHR027C, strain rpn1, hits give low values 0.981 | locus YHR030C, strain SLT2, hits give low values 1 and 0.925 | locus YHR079C, strain IRE1 (second series), hits give low values 0.983 | locus YHR079C, strain IRE1, hits give low values 0.95 | locus YHR094C, strain hxt1, hits give low values 0.981 | locus YHR129C, strain ARP1, hits give low values 1.01 | locus YHR142W, strain chs7, hits give low values 0.952 | locus YHR200W, strain rpn10, hits give low values 0.986 | locus YIL066C, strain RNR3, hits give low values 0.99 | locus YIL073C, strain SPO22, hits give low values 0.9 | locus YIL125W, strain kgd1, hits give low values 0.986 | locus YIR030C, strain dcg1, hits give low values 0.984 | locus YJL092W, strain hpr5, hits give low values 0.976 | locus YJL095W, strain BCK1 (second series), hits give low values 0.99 | locus YJL095W, strain BCK1, hits give low values 0.932 and 0.954 | locus YJL115W, strain asf1, hits give low values 0.975 | locus YJL129C, strain trk1, hits give low values 0.919 | locus YJL134W, strain LCB3, hits give low values 0.995 | locus YJL154C, strain vps35, hits give low values 0.965 | locus YJL164C, strain tpk1, hits give low values 0.976 | locus YJL166W, strain qcr8, hits give low values 0.992 | locus YJL168C, strain set2, hits give low values 0.984 | locus YJL187C, strain SWE1 (second series), hits give low values 0.991 | locus YJL187C, strain SWE1, hits give low values 0.983 | locus YJR043C, strain POL32, hits give low values 1.01
